What follows are sequences tested against GPKOW (assay: pooled miR-30 sensor sort-seq; sequence = guide strand). Conditions: shRNA.

Compared with TTCTCTTGGCAGTTGCACCAAA, TAGGACATCTTCAATTATCATC is lower in sensor-assay potency score (higher = more potent): -0.529 for the first, -1.06 for the second.

First: TTCTCTTGCTCCTCATCTGGTC
Second: TTCTTGTCAAACTCCTGCTGGG
The sensor-assay potency score (higher = more potent) of the first is higher: -0.383 for the first, -0.621 for the second.

Compared with TACATGTTGTCCACAAACCGCA, TCTTCAATTATCATCTTGGTGT is higher in sensor-assay potency score (higher = more potent): -0.382 for the first, -0.0614 for the second.

Going from TTCAATTATCATCTTGGTGTTG to TACAGAACTGGTACCAGCCTGG, the sensor-assay potency score (higher = more potent) rises from -0.529 to -0.224.

Going from TTCACTACTTGATTGAAGGTGC to TCAATTATCATCTTGGTGTTGT, the sensor-assay potency score (higher = more potent) falls from 0.973 to 0.378.

Going from TAAATTTTGGTAAATATTGGGT to TCACTAACAGTCACCACCCGGC, the sensor-assay potency score (higher = more potent) rises from -0.472 to -0.433.

Each sequence was assayed against GPR109B in the same assay as above. Conditions: shRNA.

First: TTGGAATGGTTATTTGAGGTTG
Second: TGCAGTGCCATTCTGGATCAGC
The sensor-assay potency score (higher = more potent) of the first is higher: -0.497 for the first, -0.994 for the second.

First: ATAGTAGTCCATCACGAACGGC
Second: TGGCAATGAAGTCATCTCGGAA
The sensor-assay potency score (higher = more potent) of the first is higher: -1.03 for the first, -1.54 for the second.

First: TAGTAGTCCATCACGAACGGCA
Second: TTGGCAATGAAGTCATCTCGGA
The sensor-assay potency score (higher = more potent) of the first is lower: -0.532 for the first, -0.164 for the second.

Compared with TAGAAAGTCAGCTACTGCCAGG, AAACATGAAGAGCACCAGCCGG is lower in sensor-assay potency score (higher = more potent): -1.14 for the first, -1.47 for the second.

Compared with TCACCTGTTATCTTCCTCTGGA, AACATGAAGAGCACCAGCCGGC is lower in sensor-assay potency score (higher = more potent): -0.218 for the first, -0.505 for the second.

Going from ATTCTGGATCAGCAACTTCTTC to TAGGCCAACAGTGATGCCCCAC, the sensor-assay potency score (higher = more potent) rises from -1.51 to -0.395.

Each sequence was assayed against GPR123 in the same assay as above. Conditions: shRNA.

Compared with TTTTCCAGGGTCCCGTTCGGAT, TTCTAGCAATTTACCCTTGGGC is higher in sensor-assay potency score (higher = more potent): -1.35 for the first, -1.05 for the second.

First: TAATTCCTGATGTTCGTGGCAG
Second: TTCTGCAGCACGGAGGCGCCGG
The sensor-assay potency score (higher = more potent) of the first is higher: -0.373 for the first, -0.928 for the second.

Compared with TCGCAGTGCATCTTGGCGCAGC, TGTGTGCGCAGCTCGTACCTGC is higher in sensor-assay potency score (higher = more potent): -1.13 for the first, -0.983 for the second.

Going from AACAGGAACAGCGTGAAGGCGG to TGTAGAATAGTGCAGCACGATG, the sensor-assay potency score (higher = more potent) falls from -0.39 to -1.66.

First: TGCATCTTGGCGCAGCACGGGG
Second: TAGCAATTTACCCTTGGGCAGC
The sensor-assay potency score (higher = more potent) of the first is lower: -1.59 for the first, -1.23 for the second.

Going from TTCTTGGTCACCTGCTTGTAGA to TCGTTCTGCAGCACGGAGGCGC, the sensor-assay potency score (higher = more potent) rises from -1.61 to -0.763.

Each sequence was assayed against GPR137 in the same assay as above. Conditions: shRNA.

Going from AAGAACTGCAGGCAGACGGGGC to TCACTATGACAGGAGCAGCAAG, the sensor-assay potency score (higher = more potent) falls from -0.842 to -1.58.

TAGAGCAGGACCATGGCGCCAC showed a sensor-assay potency score (higher = more potent) of -0.353.

Reference: the OligoGym collection
